High-throughput results: PubChem, The Scripps Research Institute Molecular Screening Center
Sampled rows, rich in hits. Any-hit rate of the full collection: about 3.5%.
TEAD-YAP block: TEAD-YAP interaction inhibition; HEK-TIYL cells, TEAD-Gal4/YAP UAS-luciferase luminescence; inhibition, % at 9.12 µM; 1.4% of 640,000 active; AID 1259422; in the data active = inhibition above about 32%;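 note: 0% = median of test compound wells and 100% = reference inhibitor wells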
FBW7 act: human FBW7 E3 ligase activation, primary screen. normalized activity (activation), % at 26.1 µM. 0.13% of 650,000 active. AlphaScreen FBW7–phospho-cyclin E peptide binding, activator screen; in the data active = normalized activity above about 1.9%;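 note: purified mutant Fbw7 with reduced substrate affinity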
MITF inh: inhibitors of human MITF; O75030; inhibition, % at 2.6 µM; AlphaScreen MITF homodimerization, bead proximity signal; 0.91% of 650,000 active; in the data active = inhibition above about 50%;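 note: 0% = vehicle wells with protein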
GPR151 ag: activators of human GPR151. AID 1508602. PathHunter beta-arrestin GPR151 cells, luminescence. 1% of 650,000 active. Q8TDV0. activation, % at 11.2 µM; in the data active = activation above about 4.9%;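 note: 0% = median of compound wells and 100% = cells with positive control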
Target sequence (Q8TDV0 whole entry, looked up): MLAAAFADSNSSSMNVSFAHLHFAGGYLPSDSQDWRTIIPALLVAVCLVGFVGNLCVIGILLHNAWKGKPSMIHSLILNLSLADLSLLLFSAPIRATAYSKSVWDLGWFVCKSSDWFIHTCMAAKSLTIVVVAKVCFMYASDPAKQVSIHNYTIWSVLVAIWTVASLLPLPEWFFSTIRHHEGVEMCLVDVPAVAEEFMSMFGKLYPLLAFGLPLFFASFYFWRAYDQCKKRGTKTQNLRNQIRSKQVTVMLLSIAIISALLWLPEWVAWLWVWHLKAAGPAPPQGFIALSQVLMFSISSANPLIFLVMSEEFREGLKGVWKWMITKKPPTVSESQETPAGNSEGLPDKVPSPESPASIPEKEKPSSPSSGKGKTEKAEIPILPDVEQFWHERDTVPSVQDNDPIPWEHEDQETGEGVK
GPR151 conf act: confirmation of human GPR151 activators. shares compounds with GPR151 ag. activation, % at 11.2 µM. GPR151 PathHunter beta-arrestin cells, luminescence, 90 min; % of EA-reagent control over plate median. 6,700 tested, under 10 active. AID 1508609;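 active = mean percent activation across replicates above the confirmation screen cutoff of 4.91%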
GPR119 ag: activates human GPR119 in a GPR151 counter-screen. shares compounds with GPR151 ag. GPR119 PathHunter beta-arrestin cells, luminescence, 90 min; 0 = compound-well median, 100 = enzyme-acceptor control. activation, % at 11.2 µM. 0.3% of 6,700 active. AID 1508611;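 active = mean percent activation in the counterscreen above 29.09%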;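 note: counterscreen on off-target GPR119 to flag nonselective hits from the GPR151 activator screen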
Numbers without * were called inactive; x = not tested or not shown.

SMILES | TEAD-YAP block | FBW7 act | MITF inh | GPR151 ag | GPR151 conf act | GPR119 ag
Cc1ccc(NC(=O)CSc2nn3c(SCC(=O)Nc4ccc(C)cc4)nnc3s2)cc1 | 10 | 0 | 11 | 1 | x | x
CCn1c2ccccc2n2c(=O)n(CC(=O)Nc3ccc4c(c3)OCO4)nc12 | 14 | 1 | 9 | 5.7* | 1 | 2
COC(=O)C(C)n1c(=O)c2c(nc3n(-c4ccc(C)c(C)c4)c(C)c(C)n23)n(C)c1=O (stereo not drawn) | -1 | 0 | 4 | 5.3* | 0 | 4
O=C1Nc2ccccc2/C1=C/C=C/c1ccco1 | -66 | 0 | 8 | 1 | x | x
CC(=O)Nc1ccccc1NC(=O)c1c(Cl)cccc1Cl | 0 | 0 | 0 | 1 | x | x
Cn1c(N/N=C\c2cccs2)cc(=O)n(C)c1=O | 0 | 0 | 7 | 6.6* | 0 | -1
Cc1csc(NC(=O)CSc2ncnc3scc(-c4ccc(F)cc4)c23)n1 | 0 | 0 | 4 | 1 | x | x
CCCOc1ccc(C2NC(=O)NC(C)=C2C(=O)OC2CCCC(C)C2)cc1 (stereo not drawn) | -10 | 0 | -14 | -1 | x | x
COc1cc(C2=N/C(=C\c3coc4c(Cl)cc(Cl)cc4c3=O)C(=O)O2)cc(OC)c1OC | 2 | 0 | 5 | 0 | x | x
O=C1[C@@H]2CCCN2C(=O)[C@H]2CN(Cc3cnn(-c4ccccc4Cl)c3)CCN12 | -2 | 0 | 3 | 0 | x | x
COc1ccccc1OC1OC2COC(c3ccco3)OC2C(O)C1NC(C)=O (stereo not drawn) | -2 | 0 | -2 | 15* | 1 | 5
O=C(NCCc1c[nH]c2ccccc12)C(c1ccccc1)N1Cc2ccccc2C1=O (stereo not drawn) | 0 | 0 | 10 | 5.2* | 0 | -8
O=C(c1ccccc1[N+](=O)[O-])N1CCN(Cc2ccc3c(c2)OCO3)CC1 | 1 | 0 | -7 | 0 | x | x
COc1ccc(OC)c2c1sc(=NC(=O)c1ccco1)n2C | -13 | 0 | -15 | 5.3* | 1 | 6
CCCCCC(=O)Oc1ccc(C)cc1-n1nc2ccccc2n1 | -51 | 0 | -8 | -2 | x | x
CC(C)OCCCNC(=O)C(=O)NC(C)c1ccccc1 (stereo not drawn) | 9 | 0 | -4 | 5.3* | 1 | 13
COc1nc(NCCCN2CCCC2=O)nc(-c2ccc(C(N)=O)cc2)n1 | -7 | 1 | 25 | 8.5* | 0 | -3
CN1C(=O)NC(c2ccccc2Cl)C2=C1CC(C)(C)CC2=O (stereo not drawn) | 4 | 0 | -3 | 5.7* | 1 | -3
O=C1NC(c2cccnc2)C(C(=O)c2cccs2)=C1O (stereo not drawn) | 0 | 0 | 27 | 6.1* | -1 | -12
O/N=C/c1cn(-c2ccccc2)nc1-c1ccc(F)cc1 | -5 | 1 | 19 | 6.0* | -1 | -15
O=C(Nc1cnn(-c2cccc(C(=O)Nc3cccnc3)c2)c1)Nc1ccccc1Cl | -7 | 0 | -7 | 3 | x | x
O=C(COc1ccc(Br)cc1)N(c1ccccc1)C1C=CS(=O)(=O)C1 (stereo not drawn) | 13 | 0 | 2 | 6.3* | 0 | -1
CCc1cccc(NC(=O)C2CCCC2)c1 | -17 | 0 | 7 | 10* | 0 | -11
O=C1OC(c2ccc(-c3ccccc3)cc2)=N/C1=C\c1cccnc1 | 4 | 0 | 2 | 14* | -1 | -5
C=CCN(c1ccc(C(=O)NC2CC3CCC2C3)cc1)S(C)(=O)=O (stereo not drawn) | -5 | 0 | 6 | 0 | x | x
SMILES | TEAD-YAP block | FBW7 act | MITF inh | GPR151 ag | GPR151 conf act | GPR119 ag
Cc1ccc(-c2noc(C3CCCN(S(C)(=O)=O)C3)n2)cc1 (stereo not drawn) | -21 | 0 | 8 | 0 | x | x
COc1ccc(OC)c(Cc2nnc(CCC(=O)NCc3nc4ccccc4s3)o2)c1 | -9 | 0 | -6 | 6.3* | 1 | 12
Cn1nccc1Nc1nc(C(=O)Nc2ccccc2)cs1 | -14 | 0 | 9 | 5.6* | 0 | -7
Cc1ccc(C(=O)Oc2ccc(/C=C3\N=C(c4ccc(C)cc4)OC3=O)cc2)cc1 | -3 | 0 | -13 | 0 | x | x
COc1ccc(-c2nc3c(c4c2C[C@H](c2ccccc2)OC4)CN(C(=O)N[C@@H](C)C(=O)OC(C)C)CC3)c(C)c1 | x | 0 | -12 | 6.2* | 0 | 3
O=C1/C(=C(\O)c2ccccc2)NS(=O)(=O)c2ccccc21 | 6 | 0 | 10 | 3 | x | x
CCc1nnc(NC(=O)/C=C/c2ccco2)s1 | -34 | 0 | 0 | 1 | x | x
CCCC(=O)N(c1ccc2oc(C)c(C(=O)OC)c2c1)S(=O)(=O)c1ccc2ccccc2c1 | -37 | 0 | 7 | 5.2* | -1 | -8
